Assay [1] in a line: qHTS assay to identify small molecule antagonists of the sonic hedgehog signaling (Shh) pathway (AID 1259369; calls by dose curve; note: nearly all actives have a fitted effect of over 45% in size; note: potency is the fitted concentration of half-maximal effect). Summed up:
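Luminescence readout: firefly Luc under Gli1 response element in 3T3Gli1-Luc cells (NIH/3T3 clone). Antagonist mode, stimulation by conditioned medium; compound exposure 24hr at 37 C, 5% CO2.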
(Quantitative high-throughput screening tests each substance at several concentrations.)

The target of assay [2] is Estrogen receptor beta (Homo sapiens) (UniProt Q92731). Put plainly: qHTS assay to identify small molecule agonists of the estrogen receptor beta (ER-beta) signaling pathway (AID 1259377; active = well fitted activation curve with a large enough effect in the signal ratio in the repeat runs, not every such curve was filed as active; the % refers to the signal ratio). Put shortly:
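In HEK293T cells bearing a UAS-beta-lactamase reporter under ER-beta control, DMSO-delivered compounds were incubated for 16 hr at 37C. Activity was detected as fluorescence 2 hours after LiveBLAzer B/G FRET substrate addition.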

The target is the same in assay [3]. In words: qHTS assay to identify small molecule antagonists of the estrogen receptor beta (ER-beta) signaling pathway (AID 1259378; active = well fitted inhibition curve with a large enough effect in the signal ratio in the repeat runs, not every such curve was filed as active; the % refers to the signal ratio; note: potency is the fitted concentration of half-maximal effect). Summed up:
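ER-beta-UAS-bla HEK293T (GripTite) cells in 2% charcoal-stripped FBS medium were preincubated 6 hr at 37C, dosed with compound, then stimulated with 1 nM E2 (final) for 16 hr; beta-lactamase reporter read by B/G FRET fluorescence after 2 hr substrate loading.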

Assay [4] is described as follows: qHTS assay to identify small molecule agonists of the estrogen receptor beta (ER-beta) signaling pathway - cell viability counter screen (AID 1259380). Note: nearly all actives have a fitted effect of over 30% in size. Note: potency is the fitted concentration of half-maximal effect. Summed up:
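Luminescence read-out (CellTiter-Glo, 30 min, room temp) taken in the same wells as the beta-lactamase reporter assay; ER-beta-UAS-bla HEK293T cells exposed to DMSO-dissolved compounds for 16 hr at 37C in 2% charcoal-stripped FBS medium.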

For assay [5], the target named is Androgen receptor (Homo sapiens) (UniProt P10275). Put plainly: qHTS assay to identify small molecule agonists of the androgen receptor (AR) signaling pathway in the presence of an antagonist (AID 1259381; calls by dose curve; note: nearly all actives have a fitted effect of over 15% in size). Put shortly:
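Luciferase read-out (ONE-Glo, 30min room temperature) in MDA-kb2 MMTV-reporter cells; agonist mode run in presence of AR antagonist nilutamide, 3.0uM final. Compounds tested as 15-point series, 16hr exposure at 37C, 0% CO2.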

The nature of assay [6]: qHTS assay to identify small molecule antagonists of the estrogen receptor beta (ER-beta) signaling pathway - cell viability counter screen (AID 1259382). Note: series mostly up to about 92 µM; nearly all actives have a fitted effect of over 55% in size. Put shortly:
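Luminescent ATP read-out (CellTiter-Glo, 30 min, RT) taken in the same wells as the bla reporter assay. HEK293T ER-beta-UAS-bla cells in 2% charcoal-stripped FBS were exposed to compounds with 1nM E2 for 16 hr at 37C.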

The target in assay [7] is Estrogen receptor (Homo sapiens) (UniProt P03372). Put plainly: qHTS assay to identify small molecule agonists of the estrogen receptor alpha (ER-alpha) signaling pathway in the presence of an antagonist (AID 1259383; calls by dose curve; note: top concentration of the series differs between compounds; nearly all actives have a fitted effect of over 15% in size). Summed up:
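Luciferase luminescence (ONE-Glo, 30min at room temperature) measured in VM7Luc4E2 cells after 22hr compound exposure at 15 concentrations, with 10.0nM ICI-182,780 final present; cells express endogenous ER-alpha and carry four EREs upstream of luciferase.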

Assay [8] in a line: qHTS assay to identify small molecule agonists or antagonists of the thyroid stimulating hormone receptor (TSHR) signaling pathway - wild type cell line counter screen (AID 1259384; calls by dose curve). Put shortly: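 Wild-type HEK293 cells were plated 18 h at 37 C/5% CO2, pin-dosed with compound plus Ro20-1724 medium, held 30 min at room temperature, then given cAMP-d2 and anti-cAMP-cryptate; fluorescence was read after 1 h. Fifteen concentrations, triplicate.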

Assay [9] is described as follows: qHTS assay to identify small molecule agonists of the estrogen receptor alpha (ER-alpha) signaling pathway in the presence of an antagonist - cell viability counter screen (AID 1259386). Note: series mostly up to about 92 µM; nearly all actives have a fitted effect of over 30% in size. Put shortly: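 Read-out: CellTiter-Fluor fluorescence after 1hr reagent incubation, measured in the same wells as the luciferase readout. VM7Luc4E2 cells were exposed to 15 compound concentrations with 10.0nM ICI-182,780 for 22hr at 37C.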

Assay [10] concerns the target Progesterone receptor (Homo sapiens) (UniProt P06401). Put plainly: qHTS assay to identify small molecule agonists of the progesterone receptor (PR) signaling pathway (AID 1346784; calls by dose curve; note: nearly all actives have a fitted effect of over 30% in size). Put shortly:
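Using charcoal-stripped serum (2%) to limit endogenous steroids, PR-UAS-bla HEK 293T cells received compounds for 16 hr at 37C after 6 hr plating; beta-lactamase FRET fluorescence was recorded following 2 hr substrate loading at room temperature.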

Assay [11] can be described thus: qHTS assay to identify small molecule antagonists of the TGF-beta/Smad signaling pathway - cell viability counter screen (AID 1346824). Note: nearly all actives have a fitted effect of over 50% in size. Put shortly:
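SBE-bla HEK 293T cells were plated overnight at 37 C, then given compounds in DMSO plus TGF-beta1 (added as 0.25 ng/mL solution) for 5 hr. After the bla read, CellTiter-Glo was added to the same wells and luminescence read after 30 min at room temperature.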

Assay [12] is described as follows: qHTS assay to identify small molecule agonists of the TGF-beta/Smad signaling pathway (AID 1346859; active = well fitted activation curve with a large enough effect in the signal ratio in the repeat runs, not every such curve was filed as active; the % refers to the signal ratio; note: series mostly up to about 77 µM). Summed up: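 Stable Smad binding element-beta-lactamase HEK 293T cells; 5 hr compound exposure at 37 C under 5% CO2; 2 hr room-temperature substrate step; fluorescence excited at 405 nm, collected at 460 nm and 530 nm.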
Assay [13] can be described thus: qHTS assay to identify small molecule agonists of the androgen receptor (AR) signaling pathway in the presence of an antagonist - cell viability counter screen (AID 1259379).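 Note: MDA-kb2 human breast cancer cells carrying an MMTV luciferase reporter; series mostly up to about 92 µM; nearly all actives have a fitted effect of over 25% in size.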 Summed up:
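Viability counter screen: CellTiter-Fluor fluorescence, measured in the same wells as the luciferase read-out. MDA-kb2 cells, 3,000/well, with nilutamide at 3.0uM final and compounds at 15 concentrations, 16 hr at 37C, 0% CO2.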

For assay [14], the target named is Thyrotropin receptor (Homo sapiens) (UniProt P16473). In words: qHTS assay to identify small molecule antagonists of the thyroid stimulating hormone receptor (TSHR) signaling pathway (AID 1259385; calls by dose curve; note: nearly all actives have a fitted effect of over 20% in size). Put shortly:
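TSHR-HEK293 cells were plated and held 18 h at 37C/5% CO2, then given compound plus Ro20-1724 and stimulated with TSH at 1.5 ng/mL final. After 30 min at room temperature, cAMP was detected with cAMP-d2/anti-cAMP-cryptate (1 h) by fluorescence.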

Assay [15] deals with Progesterone receptor (Homo sapiens) (UniProt P06401). In words: qHTS assay to identify small molecule antagonists of the progesterone receptor (PR) signaling pathway (AID 1346795; active = well fitted inhibition curve with a large enough effect in the signal ratio in the repeat runs, not every such curve was filed as active; the % refers to the signal ratio). Summed up: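 Inhibition of R5020-induced (1 nM final) beta-lactamase reporter signal in PR-UAS-bla HEK293T cells was scored by FRET fluorescence after overnight (16 hr) compound treatment.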
The nature of assay [16]: qHTS assay to identify small molecule antagonists of the progesterone receptor (PR) signaling pathway - cell viability counter screen (AID 1346798). Note: series mostly up to about 92 µM; nearly all actives have a fitted effect of over 50% in size. Summed up: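 ATP content as viability readout: CellTiter-Glo luminescence, 30 min room temperature, in PR-UAS-bla HEK293T cells after 16 hr compound/R5020 treatment at 37C and 5% CO2.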
Assay [17] is described as follows: qHTS assay to identify small molecule agonists of the progesterone receptor (PR) signaling pathway - cell viability counter screen (AID 1346799; calls by dose curve; note: nearly all actives have a fitted effect of over 45% in size; note: potency is the fitted concentration of half-maximal effect). Summed up:
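Cytotoxicity in PR-bla HEK293T cells: 16 h compound, 37C; CellTiter-Glo added post-FRET read; luminescence after 30 min RT.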

Assay [18] is described as follows: qHTS assay to identify small molecule agonists of the TGF-beta/Smad signaling pathway - cell viability counter screen (AID 1346829). Note: top concentration of the series differs between compounds; nearly all actives have a fitted effect of over 45% in size. Put shortly: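 Same-well cytotoxicity: CellTiter-Glo added after the 2 hr room-temperature beta-lactamase substrate step, luminescence measured 30 min later; cells had 5 hr of compound at 37 C.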
Assay [19] concerns the target Thyrotropin-releasing hormone receptor (Homo sapiens) (UniProt P34981). Put plainly: qHTS assay to identify small molecule agonists of the thyrotropin-releasing hormone receptor (TRHR) signaling pathway (AID 1346891; calls by dose curve; note: potency is the fitted concentration of half-maximal effect;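 for activation: HEK293 cells expressing TRHR with calcium dye readout; series mostly up to about 58 µM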). Put shortly: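 In 1536-format, 1500 TRHR-Hek293 cells per well grew 18 h, took up calcium dye for 2 h at 37 °C, received compound, and were read kinetically; 15-point titrations, triplicates.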

Assay [20] has the same target. Put plainly: qHTS assay to identify small molecule antagonists of the thyrotropin-releasing hormone receptor (TRHR) signaling pathway (AID 1346877; active = well fitted inhibition curve with a large enough effect in the repeat runs, not every such curve was filed as active; note: series mostly up to about 51 µM). Put shortly: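 HEK293/TRHR cells, 18 h, 37 °C; Ca2+ dye 2 h; cpd 5 min RT; TRH 1 nM final; fluorescence read 3 min, 1 s intervals; 15 concs, triplicate.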

Molecules are shown by their SMILES. Inconclusive results are not listed. The source made the active and inactive calls. Unless noted, calls come from the whole dose curve; as a rule, active = well fitted curve in the direction sought with a large enough effect in the repeat runs; inconclusive = weak or mixed curves; inactive = no such curve, though single readings can be large; an effect the other way counts as inactive or inconclusive.

Thyrotropin receptor (Homo sapiens), sequence (P16473 whole entry, looked up): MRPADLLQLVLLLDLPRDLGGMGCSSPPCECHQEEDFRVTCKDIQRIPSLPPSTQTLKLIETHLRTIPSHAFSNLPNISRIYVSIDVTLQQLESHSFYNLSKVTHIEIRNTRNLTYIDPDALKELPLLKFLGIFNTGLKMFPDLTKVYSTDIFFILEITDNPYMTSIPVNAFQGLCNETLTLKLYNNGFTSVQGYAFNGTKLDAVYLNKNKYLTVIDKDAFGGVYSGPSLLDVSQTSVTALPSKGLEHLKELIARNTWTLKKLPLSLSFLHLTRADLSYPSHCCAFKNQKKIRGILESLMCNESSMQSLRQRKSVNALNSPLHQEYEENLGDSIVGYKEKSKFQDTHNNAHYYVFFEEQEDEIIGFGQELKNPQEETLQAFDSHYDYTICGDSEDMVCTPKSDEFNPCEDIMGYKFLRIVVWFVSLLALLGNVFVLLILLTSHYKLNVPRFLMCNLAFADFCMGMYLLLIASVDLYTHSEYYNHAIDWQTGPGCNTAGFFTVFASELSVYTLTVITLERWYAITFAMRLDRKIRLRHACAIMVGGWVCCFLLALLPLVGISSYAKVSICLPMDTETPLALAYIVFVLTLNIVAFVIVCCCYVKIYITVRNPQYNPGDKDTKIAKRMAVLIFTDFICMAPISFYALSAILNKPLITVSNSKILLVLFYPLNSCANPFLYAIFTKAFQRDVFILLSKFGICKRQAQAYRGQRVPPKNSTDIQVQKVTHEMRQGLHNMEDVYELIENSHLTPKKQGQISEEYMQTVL
Estrogen receptor (Homo sapiens), sequence (P03372 whole entry, looked up): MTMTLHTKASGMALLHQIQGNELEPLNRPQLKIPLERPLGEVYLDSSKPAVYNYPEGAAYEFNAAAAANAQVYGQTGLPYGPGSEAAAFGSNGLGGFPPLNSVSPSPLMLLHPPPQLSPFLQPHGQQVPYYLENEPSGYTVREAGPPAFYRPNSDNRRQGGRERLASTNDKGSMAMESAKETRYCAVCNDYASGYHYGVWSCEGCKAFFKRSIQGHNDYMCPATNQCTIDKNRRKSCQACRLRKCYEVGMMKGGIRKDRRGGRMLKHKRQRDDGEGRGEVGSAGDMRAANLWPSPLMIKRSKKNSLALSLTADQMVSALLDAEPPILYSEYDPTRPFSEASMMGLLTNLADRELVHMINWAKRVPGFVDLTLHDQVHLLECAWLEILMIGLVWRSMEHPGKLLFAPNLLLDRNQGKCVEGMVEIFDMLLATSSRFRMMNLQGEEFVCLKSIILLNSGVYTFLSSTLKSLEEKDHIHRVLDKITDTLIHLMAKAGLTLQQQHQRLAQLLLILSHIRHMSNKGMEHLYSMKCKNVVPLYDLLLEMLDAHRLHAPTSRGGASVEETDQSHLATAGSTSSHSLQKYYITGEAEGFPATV
Androgen receptor (Homo sapiens), sequence (P10275 whole entry, looked up): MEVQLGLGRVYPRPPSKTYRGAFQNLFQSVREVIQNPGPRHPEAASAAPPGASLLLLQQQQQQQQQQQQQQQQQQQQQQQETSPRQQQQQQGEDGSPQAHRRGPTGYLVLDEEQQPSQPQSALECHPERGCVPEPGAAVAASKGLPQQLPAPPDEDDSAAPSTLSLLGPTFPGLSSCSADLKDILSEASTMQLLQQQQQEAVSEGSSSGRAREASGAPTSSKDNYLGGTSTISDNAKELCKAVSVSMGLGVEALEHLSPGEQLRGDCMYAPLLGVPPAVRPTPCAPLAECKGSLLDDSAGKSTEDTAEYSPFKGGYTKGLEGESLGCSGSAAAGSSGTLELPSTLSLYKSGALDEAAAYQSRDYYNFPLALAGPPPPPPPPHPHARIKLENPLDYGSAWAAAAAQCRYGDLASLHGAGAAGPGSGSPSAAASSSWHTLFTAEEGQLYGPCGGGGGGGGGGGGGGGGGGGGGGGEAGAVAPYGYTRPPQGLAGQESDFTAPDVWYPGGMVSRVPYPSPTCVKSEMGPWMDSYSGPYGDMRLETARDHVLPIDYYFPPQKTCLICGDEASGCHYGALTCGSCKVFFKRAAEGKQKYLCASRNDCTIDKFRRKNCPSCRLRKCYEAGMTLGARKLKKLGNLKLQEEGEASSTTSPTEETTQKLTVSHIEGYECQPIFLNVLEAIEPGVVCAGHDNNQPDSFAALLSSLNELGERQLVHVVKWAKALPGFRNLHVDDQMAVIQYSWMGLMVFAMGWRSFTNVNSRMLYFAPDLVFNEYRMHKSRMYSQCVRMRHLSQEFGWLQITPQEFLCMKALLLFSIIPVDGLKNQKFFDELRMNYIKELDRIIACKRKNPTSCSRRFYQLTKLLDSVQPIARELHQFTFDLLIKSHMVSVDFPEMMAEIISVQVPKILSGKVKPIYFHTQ
Progesterone receptor (Homo sapiens), sequence (P06401 whole entry, looked up): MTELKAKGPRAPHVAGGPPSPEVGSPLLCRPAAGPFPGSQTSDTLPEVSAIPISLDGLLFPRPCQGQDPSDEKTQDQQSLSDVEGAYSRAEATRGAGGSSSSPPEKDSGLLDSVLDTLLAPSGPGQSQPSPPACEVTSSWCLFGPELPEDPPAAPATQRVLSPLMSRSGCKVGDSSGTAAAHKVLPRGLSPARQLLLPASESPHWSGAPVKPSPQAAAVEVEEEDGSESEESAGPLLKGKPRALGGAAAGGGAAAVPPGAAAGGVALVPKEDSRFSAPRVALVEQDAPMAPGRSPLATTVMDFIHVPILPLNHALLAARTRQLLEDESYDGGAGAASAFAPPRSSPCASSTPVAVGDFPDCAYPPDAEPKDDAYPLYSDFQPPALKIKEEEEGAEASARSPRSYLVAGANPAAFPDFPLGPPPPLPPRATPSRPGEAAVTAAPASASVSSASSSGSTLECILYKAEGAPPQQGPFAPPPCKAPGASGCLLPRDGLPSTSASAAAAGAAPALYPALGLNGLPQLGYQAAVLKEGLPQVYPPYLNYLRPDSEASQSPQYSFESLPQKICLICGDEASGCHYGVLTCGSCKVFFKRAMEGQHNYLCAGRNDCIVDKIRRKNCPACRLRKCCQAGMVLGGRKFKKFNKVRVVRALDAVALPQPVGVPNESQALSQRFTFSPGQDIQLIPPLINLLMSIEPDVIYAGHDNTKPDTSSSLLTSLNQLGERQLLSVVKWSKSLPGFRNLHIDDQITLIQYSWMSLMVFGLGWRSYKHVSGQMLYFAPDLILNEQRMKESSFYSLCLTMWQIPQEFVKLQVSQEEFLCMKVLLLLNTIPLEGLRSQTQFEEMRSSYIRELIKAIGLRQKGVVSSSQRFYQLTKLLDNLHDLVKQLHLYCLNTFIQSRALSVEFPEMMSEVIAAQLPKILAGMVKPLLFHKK
Thyrotropin-releasing hormone receptor (Homo sapiens), sequence (P34981 whole entry, looked up): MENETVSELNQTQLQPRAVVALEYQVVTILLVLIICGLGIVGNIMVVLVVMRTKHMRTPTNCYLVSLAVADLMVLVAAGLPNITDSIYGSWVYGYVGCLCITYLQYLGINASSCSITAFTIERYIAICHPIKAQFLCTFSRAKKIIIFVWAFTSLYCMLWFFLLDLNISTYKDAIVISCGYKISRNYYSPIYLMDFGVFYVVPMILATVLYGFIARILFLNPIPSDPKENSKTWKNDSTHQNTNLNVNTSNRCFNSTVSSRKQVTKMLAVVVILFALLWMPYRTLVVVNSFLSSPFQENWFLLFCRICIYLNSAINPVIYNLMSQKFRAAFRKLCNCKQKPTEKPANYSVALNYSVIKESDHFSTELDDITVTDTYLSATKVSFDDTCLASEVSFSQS
Estrogen receptor beta (Homo sapiens), sequence (Q92731 whole entry, looked up): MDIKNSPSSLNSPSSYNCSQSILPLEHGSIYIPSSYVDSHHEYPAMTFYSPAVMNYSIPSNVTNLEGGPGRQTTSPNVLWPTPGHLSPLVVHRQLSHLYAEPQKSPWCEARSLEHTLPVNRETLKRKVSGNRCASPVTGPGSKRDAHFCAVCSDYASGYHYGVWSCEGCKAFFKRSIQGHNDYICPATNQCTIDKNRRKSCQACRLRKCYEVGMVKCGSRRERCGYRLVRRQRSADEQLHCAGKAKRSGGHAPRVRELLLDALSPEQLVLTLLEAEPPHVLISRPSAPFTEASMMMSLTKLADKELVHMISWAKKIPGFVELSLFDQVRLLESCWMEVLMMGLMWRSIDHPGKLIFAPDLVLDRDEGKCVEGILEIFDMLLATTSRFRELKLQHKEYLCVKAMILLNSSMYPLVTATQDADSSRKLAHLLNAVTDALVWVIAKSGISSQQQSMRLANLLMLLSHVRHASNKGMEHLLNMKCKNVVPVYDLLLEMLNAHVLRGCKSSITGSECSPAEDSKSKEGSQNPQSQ

As for `O=C1Cc2ccccc2N1c1c(Cl)cccc1Cl`, the Potency result in [1], in [2], in [5], in [6], in assay [7] and in [9] was “inactive” each time. Further, the Potency result in assay [10], in assay [11] and in assay [12] was “inactive” each time. For the same compound, the results for the Potency in assay [3] and in assay [4] were 54.5 µM (active) and 19.3 µM (active), respectively. Moreover, the result in assay [8] was inactive.

As for `O=C1Cc2cc(Cl)ccc2N1`, the Potency result in assay [1], in [2], in assay [13], in [4], in [5] and in [6] was “inactive” throughout. Further, the Potency result in assay [7], in assay [14], in assay [9], in assay [10], in [15] and in [16] was “inactive” in each case. The Potency entry in assay [17], in assay [11], in assay [18], in assay [12] and in [19] was “inactive” in each case. Moreover, the call in [8] was inactive.

Turning to `CCCCN(CCN(CCCC)C(=O)N1CCOCC1)C(=O)N1CCOCC1`, the Potency in [1] is 13.3 µM (active); in [17] it was 29.8 µM (active). Also, the Potency result in assay [2], in assay [13], in assay [4], in [5], in assay [6] and in assay [7] was “inactive” in each case. The Potency entry in [9], in assay [10], in assay [11], in assay [18] and in assay [19] was “inactive” each time. The compound was classed as inactive in assay [8] and in [20].

Consider `CCOc1cccc(-n2cc(C(=O)N3CCN(c4cc(C(=O)O)c5ccccc5c4)CC3)nc2-c2ccc(C)cc2)c1`, for which the Potency entry in assay [1], in assay [2], in assay [13], in assay [5], in assay [9] and in [10] was “inactive” in each case. For the same compound, the Potency result in assay [11] is “inactive”. For the same compound, the Potency in assay [4] is 14.7 µM (active).

Take `CCOC(=O)c1ccc(C#Cc2ccc3c(c2)C(C)(C)CCS3)nc1`: the Potency entry in [1], in assay [2], in [13], in [4], in [6] and in assay [14] was “inactive” throughout. The Potency result in assay [9], in assay [11], in assay [18] and in [19] was “inactive” throughout. Also, the call in assay [20] was inactive.

With `CCCCN1CCCC1C(=O)Nc1c(C)cc(C)cc1C` (stereo unspecified), the Potency entry in assay [1], in assay [2], in [13], in [4], in assay [6] and in [7] was “inactive” in each case. In addition, the Potency result in assay [9], in assay [10], in [16], in assay [17], in assay [11] and in [18] was “inactive” throughout. The Potency entry in assay [12] and in [19] was “inactive” in each case. Further, the compound was called inactive in [8] and in assay [20].

In the case of `CCCCOc1ccc(OCCCN2CCOCC2)cc1`, the Potency in assay [1] is 13.3 µM (active). Also, the Potency entry in [2], in assay [3], in assay [13], in [6], in assay [7] and in [14] was “inactive” in each case. Further, the Potency entry in assay [9], in [16], in assay [17], in assay [11], in assay [18] and in assay [12] was “inactive” throughout. Also, in assay [8], the compound was called inactive.

Take `CC(=O)OCC[N+](C)(C)C`: the Potency result in [1], in assay [2], in assay [13], in assay [4], in [6] and in assay [14] was “inactive” in each case. Moreover, the Potency entry in assay [9], in [10], in assay [15], in [16], in assay [17] and in assay [11] was “inactive” throughout. Besides, the Potency result in assay [18] and in [12] was “inactive” in each case. For the same compound, the compound was called inactive in [8] and in [20]. Moreover, the Potency in assay [19] was 3.01 µM (active).

These data come from PubChem BioAssay (Tox21).
